From the supplement of paper PMC6555819 come the findings set out here.

What all share (assay): PBM binding z-score (relative to random genomic background probes); higher = stronger binding; sequences stand for … in GC…GCGATTGACAGCGTAGAATGAAGG
For assay [1], the system named is FXR:RXRa (NR concentration 270 nM, RXRa partner concentration 90 nM). Put shortly:
(§1)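 Ligand-free nuclear receptor dimers were bound for 1 h to custom Agilent 4×180K protein-binding microarrays. Detection used antibodies against each partner (one per run). Binding z-scores rest on regression-normalized fluorescence, with random background probes as the reference.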

In assay [2] the test system is LXRa:RXRa (NR concentration 270 nM, RXRa partner concentration 90 nM). Summed up:
as §1

For assay [3], the system named is LXRa homodimer (NR concentration 270 nM). Summed up:
as §1

Assay [4] deals with LXRb:RXRa (NR concentration 270 nM, RXRa partner concentration 90 nM). Summed up:
as §1

For assay [5], the system named is LXRb homodimer (NR concentration 270 nM). Summed up: as §1
Assay [6] concerns PPARa:RXRa (NR concentration 270 nM, RXRa partner concentration 90 nM). Put shortly: as §1
The test system of assay [7] is PPARg:RXRa (NR concentration 180 nM, RXRa partner concentration 90 nM). Summed up: as §1
In assay [8] the test system is PPARg:RXRa 270nM:90nM, anti-RXR (NR concentration 270 nM, RXRa partner concentration 90 nM). Put shortly:
as §1

The test system of assay [9] is PPARg:RXRa 30nM:10nM, anti-RXR (NR concentration 30 nM, RXRa partner concentration 10 nM). Summed up: as §1
Assay [10] deals with PPARg:RXRa 90nM:30nM, anti-RXR (NR concentration 90 nM, RXRa partner concentration 30 nM). Summed up: as §1
Assay [11] deals with PPARg:RXRa DBDmut IVT, anti-RXR (DBD mutation: RXRa K156A/R161A, NR concentration 270 nM, RXRa partner concentration 90 nM). Put shortly: as §1
Assay [12] concerns PPARg:RXRa IVT, anti-PPARg (NR concentration 270 nM, RXRa partner concentration 90 nM). Put shortly: as §1
The test system of assay [13] is PPARg DBDmut:RXRa IVT, anti-PPARg (DBD mutation: PPARg1 K132A/R137A, NR concentration 270 nM, RXRa partner concentration 90 nM). Summed up: as §1
Assay [14] deals with PPARg DBDmut IVT, anti-PPARg (DBD mutation: PPARg1 K132A/R137A, NR concentration 270 nM). Put shortly: as §1
Assay [15] deals with PPARg homodimer (NR concentration 180 nM). Put shortly: as §1
The subject of assay [16] is PXR:RXRa (NR concentration 270 nM, RXRa partner concentration 90 nM). Summed up:
as §1

For assay [17], the system named is PXR homodimer (NR concentration 270 nM). Put shortly: as §1
The test system of assay [18] is RARa:RXR (NR concentration 270 nM, RXRa partner concentration 90 nM). Put shortly:
as §1

Assay [19] relates to RARa homodimer (NR concentration 270 nM). Put shortly: as §1
The subject of assay [20] is RARb:RXRa (NR concentration 270 nM, RXRa partner concentration 90 nM). Summed up: as §1

CGTCCAAGGTCAGAGAGGACAGTGAATGCCGAGT: the PBM binding z-score in [1] was 4.64; in assay [2], 3.42; in [3], 0.241; in assay [4] it was 2.28; in assay [5], -0.021; in assay [6], 3.85. Further, the PBM binding z-score in [7] was determined as 2.24; in assay [8], 2.75; in assay [9], 0.355; in assay [10], 1.59; in assay [11], 2.32; in assay [12], 2.3. For the same sequence, the PBM binding z-score was -0.223 in [13]; -1.03 in assay [14]; 2.09 in assay [15]; 3.22 in assay [16]; 4.69 in [17]; 2.69 in assay [18]. Further, the PBM binding z-score is 0.425 in assay [19] and 4.64 in [20].
For the sequence CCTTACGGGTCACGAGGTTATACCACGACGAGCG, the PBM binding z-score in assay [1] was 6.99; in [2], 4.85; in assay [3], 0.42; in [4], 4.37; in assay [5], -0.0941; in assay [6], 6.07. Also, the PBM binding z-score was 6.94 in assay [7]; 6.43 in assay [8]; 3.65 in assay [9]; 5.65 in assay [10]; 4.05 in [11]; 5.31 in [12]. Besides, the PBM binding z-score stood at 1.4 in assay [13]; 2.59 in assay [14]; 3.29 in [15]; 4.71 in [16]; 0.172 in assay [17]; 6.09 in assay [18]. For the same sequence, the PBM binding z-score in [19] came out at 0.951; in assay [20] it was 4.45.
ATACCCAGGTGATCGTGAGGTCGTTGATACTAAC: the PBM binding z-score is 1.37 in [1]; 1.07 in [2]; 0.85 in assay [3]; 1.07 in assay [4]; -0.141 in assay [5]; 1.35 in assay [6]. For the same sequence, the PBM binding z-score is 0.596 in [7]; 0.875 in assay [8]; -0.0532 in assay [9]; 0.317 in assay [10]; -0.291 in assay [11]; 1.1 in assay [12]. Moreover, the PBM binding z-score in assay [13] was determined as 0.599; in assay [14], 0.838; in assay [15] it was 0.843; in assay [16], 2.35; in assay [17], 1.32; in assay [18], 1.95. Further, the results for the PBM binding z-score in assay [19] and in [20] were -0.274 and 0.914, respectively.
Take CAAACTAGTTCAAAGGTCAAAGTCGAGCCAACCA: the PBM binding z-score in [1] is 7.5; in [2] it was 6.94; in [3], 5.57; in [4], 6.5; in assay [5], 2.97; in assay [6] it was 7.02. Further, the PBM binding z-score in [7] was determined as 11; in assay [8], 9.72; in assay [9], 11.8; in assay [10], 11.7; in assay [11] it was 3.06; in assay [12], 5.87. In addition, the PBM binding z-score in [13] was found to be 1.03; in assay [14] it was 1.34; in assay [15], 6.05; in assay [16] it was 6.85; in assay [17] it was 3.08; in [18] it was 8.58. In addition, the values for the PBM binding z-score in assay [19] and in assay [20] were 3.93 and 5.27, respectively.
As to TCGAGTAGGTTACCAATGGGGTATTCAGCTTTCT, the PBM binding z-score in [1] is 0.116; in assay [2] it was 0.749; in assay [3], -0.345; in assay [4] it was 0.847; in [5], -0.514; in assay [6], 0.988. Also, the PBM binding z-score in [7] came out at 0.229; in [8], 1.14; in [9] it was 1.34; in [10] it was 1.28; in assay [11], 3.18; in [12], 2.46. Moreover, the PBM binding z-score in assay [13] is -0.47; in assay [14] it was -0.0236; in assay [15], -0.0597; in assay [16], 0.05; in assay [17], -0.757; in assay [18], 0.339. The PBM binding z-score in assay [19] is -0.642; in assay [20], 0.76.
On to TCTCGGAGGACATGAAGGTCAGAGCTTTCCAGAG, for which the PBM binding z-score in [1] is 0.472; in [2] it was 1.08; in [3] it was 0.0663; in assay [4] it was 1.15; in assay [5], -0.779; in assay [6] it was 1.77. The PBM binding z-score in assay [7] was 0.175; in assay [8], 1.63; in [9] it was 2.55; in [10] it was 1.8; in assay [11], 2.01; in [12], 0.772. Further, the PBM binding z-score is -0.736 in [13]; -1.67 in [14]; 0.875 in assay [15]; 1.77 in assay [16]; 0.899 in assay [17]; 1.69 in assay [18]. Besides, the PBM binding z-score in assay [19] turned out to be 0.0257; in assay [20], 2.63.
Regarding CATACAGGGTCAGCTAGGCCACAGTAGGGACGGC, the PBM binding z-score in assay [1] is 4.61; in [2] it was 3.07; in [3], -0.102; in [4], 2.31; in [5], 0.444; in assay [6] it was 4.29. Further, the PBM binding z-score worked out at 3.75 in assay [7]; 3.32 in assay [8]; 0.994 in [9]; 2.01 in assay [10]; 1.06 in assay [11]; 2.82 in assay [12]. Besides, the PBM binding z-score in assay [13] was determined as 0.893; in assay [14] it was 0.0227; in [15] it was 2.12; in [16], 2.51; in assay [17] it was 0.181; in [18], 3.4. Besides, the PBM binding z-score is 0.445 in assay [19] and 4.17 in assay [20].
